Test results from publication PMC7862700, “An all-to-all approach to the identification of sequence-specific readers for epigenetic DNA modifications on cytosine”.

What was measured:
Test in all cases: DAPPL (digital affinity profiling via proximity ligation, sequencing); 10 mM Tris-HCl pH 7.5, 50 mM NaCl, 1 mM DTT, 4% glycerol, room temperature, 30 min; GST-TFs on glutathione beads, 16-mer random dsDNA library, 0.1% formaldehyde crosslink after washing; high values mean tight binding
Conditions in all cases: protein: recombinant; tags: N-terminal GST; dsDNA, one strand shown
FLI1 = target: T1, FLI1 (Homo sapiens, UniProt Q01543 1-452)
T1 sequence: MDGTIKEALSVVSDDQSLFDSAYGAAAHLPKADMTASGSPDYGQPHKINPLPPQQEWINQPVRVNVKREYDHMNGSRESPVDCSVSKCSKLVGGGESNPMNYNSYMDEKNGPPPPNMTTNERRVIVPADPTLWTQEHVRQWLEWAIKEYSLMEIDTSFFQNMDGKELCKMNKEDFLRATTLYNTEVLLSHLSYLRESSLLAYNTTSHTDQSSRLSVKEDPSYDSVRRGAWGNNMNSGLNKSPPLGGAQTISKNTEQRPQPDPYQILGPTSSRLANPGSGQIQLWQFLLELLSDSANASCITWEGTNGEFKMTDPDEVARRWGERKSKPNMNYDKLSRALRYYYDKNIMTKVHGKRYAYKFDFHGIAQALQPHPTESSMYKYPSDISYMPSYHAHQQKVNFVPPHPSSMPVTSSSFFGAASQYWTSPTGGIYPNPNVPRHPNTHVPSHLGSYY
How it was run: (§1)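 Pools of DNA-barcoded human transcription factors, expressed in yeast as GST fusions on glutathione beads and combined with a tag-only sample, were incubated with 200 nmole of a 16-mer random double-stranded DNA library. Incubation took 30 min at room temperature in Tris/NaCl/DTT/glycerol buffer and was followed by washing, 0.1% formaldehyde crosslinking, proximity ligation (BsaI/T4 ligase, 1 h, 37 °C), PCR amplification and sequencing on an Illumina NextSeq500. Binding signal is the ratio of a hexamer's read frequency for a factor to its frequency for the tag-only sample.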

ELK1 = target: T2, ELK1 (Homo sapiens, UniProt P19419 1-428)
T2 sequence: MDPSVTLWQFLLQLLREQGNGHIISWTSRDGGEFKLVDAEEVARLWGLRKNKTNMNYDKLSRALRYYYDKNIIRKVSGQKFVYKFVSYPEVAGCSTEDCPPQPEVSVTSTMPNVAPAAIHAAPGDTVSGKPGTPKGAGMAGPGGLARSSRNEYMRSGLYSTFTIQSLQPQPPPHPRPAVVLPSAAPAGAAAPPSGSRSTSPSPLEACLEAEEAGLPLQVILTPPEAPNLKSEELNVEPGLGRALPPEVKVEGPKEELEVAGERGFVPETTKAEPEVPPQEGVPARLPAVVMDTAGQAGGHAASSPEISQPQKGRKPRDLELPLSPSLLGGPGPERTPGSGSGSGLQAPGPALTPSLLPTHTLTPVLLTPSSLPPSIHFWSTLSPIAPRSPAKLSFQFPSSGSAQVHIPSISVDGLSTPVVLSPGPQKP
How it was run: as §1

GABPA = target: T3, GABPA (Homo sapiens, UniProt Q06546 1-454)
T3 sequence: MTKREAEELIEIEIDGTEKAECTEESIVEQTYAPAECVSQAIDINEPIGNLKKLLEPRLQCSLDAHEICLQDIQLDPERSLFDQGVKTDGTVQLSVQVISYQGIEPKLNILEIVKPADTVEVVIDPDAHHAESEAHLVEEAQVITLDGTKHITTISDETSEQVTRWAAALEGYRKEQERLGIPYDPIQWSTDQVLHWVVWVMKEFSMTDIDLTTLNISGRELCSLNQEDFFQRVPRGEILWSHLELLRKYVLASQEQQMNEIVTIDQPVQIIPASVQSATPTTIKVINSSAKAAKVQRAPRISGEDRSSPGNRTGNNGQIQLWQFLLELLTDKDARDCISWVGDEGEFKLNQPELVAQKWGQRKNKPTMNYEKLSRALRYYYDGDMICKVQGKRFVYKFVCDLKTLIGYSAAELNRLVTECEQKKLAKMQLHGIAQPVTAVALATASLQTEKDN
How it was run: as §1

ERG = target: T4, ERG (Homo sapiens, UniProt P11308 1-479)
T4 sequence: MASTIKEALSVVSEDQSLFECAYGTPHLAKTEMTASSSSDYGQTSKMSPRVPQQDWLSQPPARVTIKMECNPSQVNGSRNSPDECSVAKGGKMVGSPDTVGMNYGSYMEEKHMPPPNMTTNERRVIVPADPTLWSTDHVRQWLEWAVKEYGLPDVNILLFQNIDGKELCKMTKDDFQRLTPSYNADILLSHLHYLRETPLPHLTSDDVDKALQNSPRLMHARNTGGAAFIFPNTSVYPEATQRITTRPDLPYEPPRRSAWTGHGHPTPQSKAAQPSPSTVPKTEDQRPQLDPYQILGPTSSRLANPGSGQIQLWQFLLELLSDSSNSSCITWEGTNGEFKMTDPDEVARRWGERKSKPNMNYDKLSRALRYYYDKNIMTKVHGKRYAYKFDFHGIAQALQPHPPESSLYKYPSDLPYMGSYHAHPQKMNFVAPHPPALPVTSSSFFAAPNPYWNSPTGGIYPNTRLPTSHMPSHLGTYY
How it was run: as §1

ELF1 = ELF1 (Homo sapiens, UniProt P32519 1-619)
How it was run: as §1

EHF = target: T5, EHF (Homo sapiens, UniProt Q9NZC4 1-300)
T5 sequence: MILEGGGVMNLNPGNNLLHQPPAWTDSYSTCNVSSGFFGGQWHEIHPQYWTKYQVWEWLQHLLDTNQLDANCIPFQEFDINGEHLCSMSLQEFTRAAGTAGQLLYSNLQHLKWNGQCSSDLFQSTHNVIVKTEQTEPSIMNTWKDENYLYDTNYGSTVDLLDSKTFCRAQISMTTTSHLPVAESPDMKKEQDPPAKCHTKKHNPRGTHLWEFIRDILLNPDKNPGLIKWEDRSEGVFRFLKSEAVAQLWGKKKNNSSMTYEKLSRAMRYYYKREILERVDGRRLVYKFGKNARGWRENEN
How it was run: as §1

SPI1 = SPI1 (Homo sapiens, UniProt P17947 1-270)
How it was run: as §1

SPIB = SPIB (Homo sapiens, UniProt Q01892 1-262)
How it was run: as §1

ELK3 = target: T6, ELK3 (Homo sapiens, UniProt P41970 1-407)
T6 sequence: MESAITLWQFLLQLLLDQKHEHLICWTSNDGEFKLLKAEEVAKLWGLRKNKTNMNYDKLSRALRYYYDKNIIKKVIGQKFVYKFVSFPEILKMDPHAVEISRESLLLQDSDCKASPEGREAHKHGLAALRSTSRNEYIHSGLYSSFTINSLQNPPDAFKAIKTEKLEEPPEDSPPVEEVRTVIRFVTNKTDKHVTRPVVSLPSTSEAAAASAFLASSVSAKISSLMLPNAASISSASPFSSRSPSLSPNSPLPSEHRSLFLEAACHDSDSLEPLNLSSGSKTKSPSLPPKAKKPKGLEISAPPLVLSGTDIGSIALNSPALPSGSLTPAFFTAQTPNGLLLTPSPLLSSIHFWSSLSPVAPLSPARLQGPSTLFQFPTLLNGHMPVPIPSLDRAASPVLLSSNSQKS
How it was run: as §1

Chain of SPIB (Q01892 whole entry): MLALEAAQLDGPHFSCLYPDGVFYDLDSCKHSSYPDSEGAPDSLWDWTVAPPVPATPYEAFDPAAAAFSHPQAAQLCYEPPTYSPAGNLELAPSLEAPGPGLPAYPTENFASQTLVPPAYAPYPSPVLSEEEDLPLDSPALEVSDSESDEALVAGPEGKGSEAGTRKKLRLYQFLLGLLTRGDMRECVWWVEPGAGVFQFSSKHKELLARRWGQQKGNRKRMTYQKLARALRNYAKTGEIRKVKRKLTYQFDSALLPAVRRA
Chain of ELF1 (P32519 whole entry): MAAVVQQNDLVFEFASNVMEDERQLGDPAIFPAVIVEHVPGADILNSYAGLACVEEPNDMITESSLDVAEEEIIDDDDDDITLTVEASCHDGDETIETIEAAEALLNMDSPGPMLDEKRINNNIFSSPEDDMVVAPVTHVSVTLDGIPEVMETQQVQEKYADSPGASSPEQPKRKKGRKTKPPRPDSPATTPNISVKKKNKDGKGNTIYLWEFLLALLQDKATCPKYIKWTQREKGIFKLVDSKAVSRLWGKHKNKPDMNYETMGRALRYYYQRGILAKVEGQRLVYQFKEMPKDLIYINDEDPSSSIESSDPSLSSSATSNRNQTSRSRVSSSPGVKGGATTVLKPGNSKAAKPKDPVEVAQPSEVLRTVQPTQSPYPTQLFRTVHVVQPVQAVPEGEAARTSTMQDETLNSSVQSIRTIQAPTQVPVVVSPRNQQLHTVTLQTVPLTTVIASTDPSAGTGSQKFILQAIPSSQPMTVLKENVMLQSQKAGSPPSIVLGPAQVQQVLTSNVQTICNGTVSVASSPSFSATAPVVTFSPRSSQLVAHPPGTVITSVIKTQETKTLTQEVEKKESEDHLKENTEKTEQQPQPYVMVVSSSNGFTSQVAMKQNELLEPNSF

Sequence | binding signal (FLI1) | binding signal (ELK1) | binding signal (GABPA) | binding signal (ERG) | binding signal (ELF1) | binding signal (EHF) | binding signal (SPI1) | binding signal (SPIB) | binding signal (ELK3)
CCTACC | 1.21 fold enrichment (6-mer frequency, TF over GST control) | 1.37 fold enrichment (6-mer frequency, TF over GST control) | 1.39 fold enrichment (6-mer frequency, TF over GST control) | 1.29 fold enrichment (6-mer frequency, TF over GST control) | 1.28 fold enrichment (6-mer frequency, TF over GST control) | 1.33 fold enrichment (6-mer frequency, TF over GST control) | 1.31 fold enrichment (6-mer frequency, TF over GST control) | 1.38 fold enrichment (6-mer frequency, TF over GST control) | 1.27 fold enrichment (6-mer frequency, TF over GST control)
AGCAGC | 1.08 fold enrichment (6-mer frequency, TF over GST control) | 1.06 fold enrichment (6-mer frequency, TF over GST control) | 1.11 fold enrichment (6-mer frequency, TF over GST control) | 1.11 fold enrichment (6-mer frequency, TF over GST control) | 1.19 fold enrichment (6-mer frequency, TF over GST control) | 1.1 fold enrichment (6-mer frequency, TF over GST control) | 1.05 fold enrichment (6-mer frequency, TF over GST control) | 1.11 fold enrichment (6-mer frequency, TF over GST control) | 1.16 fold enrichment (6-mer frequency, TF over GST control)
GCACGC | 1.03 fold enrichment (6-mer frequency, TF over GST control) | 1.09 fold enrichment (6-mer frequency, TF over GST control) | 1.14 fold enrichment (6-mer frequency, TF over GST control) | 1.03 fold enrichment (6-mer frequency, TF over GST control) | 1.15 fold enrichment (6-mer frequency, TF over GST control) | 1.15 fold enrichment (6-mer frequency, TF over GST control) | 1.12 fold enrichment (6-mer frequency, TF over GST control) | 1.19 fold enrichment (6-mer frequency, TF over GST control) | 1.09 fold enrichment (6-mer frequency, TF over GST control)
GCCTCA | 1.34 fold enrichment (6-mer frequency, TF over GST control) | 1.34 fold enrichment (6-mer frequency, TF over GST control) | 1.34 fold enrichment (6-mer frequency, TF over GST control) | 1.13 fold enrichment (6-mer frequency, TF over GST control) | 1.25 fold enrichment (6-mer frequency, TF over GST control) | 1.17 fold enrichment (6-mer frequency, TF over GST control) | 1.17 fold enrichment (6-mer frequency, TF over GST control) | 1.25 fold enrichment (6-mer frequency, TF over GST control) | 1.19 fold enrichment (6-mer frequency, TF over GST control)
TAACTT | 1.41 fold enrichment (6-mer frequency, TF over GST control) | 1.39 fold enrichment (6-mer frequency, TF over GST control) | 1.34 fold enrichment (6-mer frequency, TF over GST control) | 1.34 fold enrichment (6-mer frequency, TF over GST control) | 1.46 fold enrichment (6-mer frequency, TF over GST control) | 1.35 fold enrichment (6-mer frequency, TF over GST control) | 1.62 fold enrichment (6-mer frequency, TF over GST control) | 1.43 fold enrichment (6-mer frequency, TF over GST control) | 1.27 fold enrichment (6-mer frequency, TF over GST control)
TGACGC | 1.1 fold enrichment (6-mer frequency, TF over GST control) | 1.22 fold enrichment (6-mer frequency, TF over GST control) | 1.15 fold enrichment (6-mer frequency, TF over GST control) | 1.13 fold enrichment (6-mer frequency, TF over GST control) | 1.3 fold enrichment (6-mer frequency, TF over GST control) | 1.21 fold enrichment (6-mer frequency, TF over GST control) | 1.15 fold enrichment (6-mer frequency, TF over GST control) | 1.24 fold enrichment (6-mer frequency, TF over GST control) | 1.1 fold enrichment (6-mer frequency, TF over GST control)
AGCCTA | 1.06 fold enrichment (6-mer frequency, TF over GST control) | 1.05 fold enrichment (6-mer frequency, TF over GST control) | 1.12 fold enrichment (6-mer frequency, TF over GST control) | 1.08 fold enrichment (6-mer frequency, TF over GST control) | 1.1 fold enrichment (6-mer frequency, TF over GST control) | 1.04 fold enrichment (6-mer frequency, TF over GST control) | 1.02 fold enrichment (6-mer frequency, TF over GST control) | 1.02 fold enrichment (6-mer frequency, TF over GST control) | 1.12 fold enrichment (6-mer frequency, TF over GST control)
CACCCT | 1.21 fold enrichment (6-mer frequency, TF over GST control) | 1.26 fold enrichment (6-mer frequency, TF over GST control) | 1.18 fold enrichment (6-mer frequency, TF over GST control) | 1.16 fold enrichment (6-mer frequency, TF over GST control) | 1.16 fold enrichment (6-mer frequency, TF over GST control) | 1.02 fold enrichment (6-mer frequency, TF over GST control) | 1.07 fold enrichment (6-mer frequency, TF over GST control) | 1.16 fold enrichment (6-mer frequency, TF over GST control) | 1.14 fold enrichment (6-mer frequency, TF over GST control)
